Consider 33 compounds from PubChem BioAssay.

The source made the active and inactive calls. How the calls were made is not given here.

The experiment concerns Aerobactin synthetase IucA (Klebsiella pneumoniae hvKP1). The experiment is described as follows: IucA enzyme inhibition, primary screen, biochemical, Spectrum library (AID 1346200).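 Further: 100% = wells without compound and 0% = wells lacking enzyme.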 Conditions: malachite green pyrophosphate, A620, at 8 µM, stronger effect = lower value.
With `CO/N=C1\CN(c2nc3c(cc2F)c(=O)c(C(=O)O)cn3C2CC2)CC1CN` (stereo not drawn), the activity remaining is 106% (inactive). In the case of `CC(=O)O[C@H]1C(=O)[C@@]2(C)C([C@H](OC(=O)c3ccccc3)[C@]3(O)C[C@H](OC(=O)[C@H](O)[C@@H](NC(=O)c4ccccc4)c4ccccc4)C(C)=C1C3(C)C)[C@]1(OC(C)=O)CO[C@@H]1C[C@@H]2O` (stereo partly drawn) it was 90.9% (inactive). In the case of `CCC(CCC(C)C1CCC2C3CC=C4C[C@@H](OC(C)=O)CC[C@]4(C)C3CC[C@]12C)C(C)C` (stereo partly drawn) it was 114% (inactive). Then `COC1CC2CCC(C)C(O)(O2)C(=O)C(=O)N2CCCCC2C(=O)OC(C(C)CC2CCC(O)C(OC)C2)CC(=O)C(C)/C=C(\C)C(O)C(OC)C(=O)C(C)CC(C)/C=C/C=C/C=C/1C` (stereo not drawn), with 107% (inactive); and `S=P(N1CC1)(N1CC1)N1CC1`, with 89.8% (inactive).

Consider `CC(C)(Oc1ccc(Cl)cc1)C(=O)O`, for which the activity remaining is 122% (inactive).

Consider `COc1cc2c3cc1Oc1cc(ccc1O)C[C@@H]1c4c(cc(OC)c(O)c4Oc4ccc(cc4)C[C@@H]3N(C)CC2)CC[N+]1(C)C`, for which the activity remaining is 99.6% (inactive).

On to `Oc1cc(O)c2c(c1)O[C@H](c1cc(O)c(O)c(O)c1)[C@H](O)C2`, for which the activity remaining was 116% (inactive).

Take `CC(C(=O)O)c1cccc(Oc2ccccc2)c1` (stereo not drawn): the activity remaining is 118% (inactive). In the case of `NC[C@@H]1O[C@H](O[C@@H]2[C@@H](CO)OC(O[C@@H]3[C@@H](O)[C@H](N)C[C@H](N)[C@H]3OC3O[C@H](CN)[C@@H](O)[C@H](O)[C@H]3N)[C@@H]2O)[C@H](N)[C@@H](O)[C@@H]1O` (stereo partly drawn) it was 99.1% (inactive). Then `CC(=O)NO`, with 103% (inactive). In the case of `O=C1C=CC(=O)c2c(O)c(Cl)c(Cl)c(O)c21` it was 109% (inactive); in that of `O=C(Oc1cccc2cccnc12)c1ccccc1`, 92.9% (inactive). For `CCC(=O)O[C@H]1CCC2C3CCc4cc(O)ccc4C3CC[C@@]21C` (stereo partly drawn), the activity remaining is 101% (inactive). Then `C=C(NC(=O)C(=C)NC(=O)c1csc(C2=NC3c4csc(n4)C4NC(=O)c5csc(n5)C(C(C)(O)C(C)O)NC(=O)C5CSC(=N5)C(=CC)NC(=O)C(C(C)O)NC(=O)c5csc(n5)C3(CC2)NC(=O)C(C)NC(=O)C(=C)NC(=O)C(C)NC(=O)C(C(C)CC)NC2C=Cc3c(C(C)O)cc(nc3C2O)C(=O)OC4C)n1)C(N)=O` (stereo not drawn), with 121% (inactive); and `CC(C)[C@@H]1CC[C@@H](C)C[C@H]1O`, with 95.9% (inactive); and `C=C1C2CC[C@@]3(C)[C@H](c4ccoc4)OC(=O)C[C@]13O[C@H]1CC(O)C(C)(C)C(CC(=O)OC)[C@@]21C` (stereo partly drawn), with 86.1% (inactive). For `CCN(CCO)CCCC(C)Nc1ccnc2cc(Cl)ccc12` (stereo not drawn), the activity remaining was 109% (inactive). Then `COc1ccc(-c2cc(=O)c3c(O)cc(O)c(-c4cc(-c5cc(=O)c6c(O)cc(O)cc6o5)ccc4OC)c3o2)cc1`, with 117% (inactive); and `CCCCOC(=O)c1ccc(N)cc1`, with 85.9% (inactive). Then `CC(C)CCCC(C)[C@H]1CCC2C3CC=C4CC(=O)CC[C@]4(C)C3CC[C@@]21C` (stereo partly drawn), with 113% (inactive); and `COC(=O)C1=CO[C@@H](C)[C@@H]2CN3CC[C@@]4(C(=O)Nc5ccccc54)[C@@H]3CC12` (stereo partly drawn), with 107% (inactive).

Turning to `CC(C)=CCCC(C)[C@@H]1CC[C@]2(C)C3=C(CC[C@@]12C)C1(C)CC[C@H](O)C(C)(C)C1CC3` (stereo partly drawn), the activity remaining is 124% (inactive). Then `COc1cc2c(cc1OC)-c1c(oc3cc(O)cc(O)c3c1=O)CO2`, with 90.7% (inactive).

As to `C=C[C@@](C)(O)CCC1C(=C)CCC2[C@@](C)(CO)CCC[C@]12C` (stereo partly drawn), the activity remaining was 117% (inactive). In the case of `C/C=C\C1=C(C(=O)O)N2C(=O)C(NC(=O)C(N)c3ccc(O)cc3)C2SC1` (stereo not drawn) it was 115% (inactive); in that of `Clc1ccccc1CN1CCc2sccc2C1`, 109% (inactive); in that of `CCN(CC)CCOc1ccc(/C(=C(\Cl)c2ccccc2)c2ccccc2)cc1`, 111% (inactive).

For `C[C@]12CC[C@H](O)CC1=CCC1C2CC[C@]2(C)C(=O)CCC12` (stereo partly drawn), the activity remaining is 103% (inactive). Then `CC1Cc2ccccc2N1NC(=O)c1ccc(Cl)c(S(N)(=O)=O)c1` (stereo not drawn), with 101% (inactive); and `COc1ccc2c(=O)ccoc2c1`, with 120% (inactive). In the case of `C[C@H]1[C@H](NC(=O)/C(=N/OC(C)(C)C(=O)O)c2csc(N)n2)C(=O)N1S(=O)(=O)O` (stereo in doubt) it was 113% (inactive); in that of `Cc1cc(-n2c(=O)[nH]c(=O)n(C)c2=O)ccc1Oc1ccc(SC(F)(F)F)cc1`, 109% (inactive).
